Source: PubChem BioAssay (National Center for Advancing Translational Sciences (NCATS))
An excerpt weighted towards active compounds, which were near 19% of everything screened.
TDP1 cell noCPT: qHTS for Inhibitors of human tyrosyl-DNA phosphodiesterase 1 (TDP1): qHTS in cells in absence of CPT; Potency, µM (top dose mostly 46.2 µM), without a hit: top-dose activity change, negative = growth inhibition, usual class: inhibitors; hit rate 15% among 420,000; AID 686978, 2013; DT40 Tdp1-/- hTDP1 cells, no CPT, ATP luminescence, 48 h; also: nearly all actives have a fitted effect of over 55% in size
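No-CPT arm: Tdp1-/-;hTDP1 DT40 cells (400/well) plus compounds, incubated ≥48 hr at 37 °C. Readout CellTiter-Glo luminescence.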
KB-3-1 cytotox: KB-3-1 parental cell cytotoxicity. KB-3-1 viability, CellTiter-Glo ATP luminescence, 72 h. Potency, µM (top dose mostly 46.1 µM), usual class: cytotoxic. hit rate 1.4% among 400,000; also: nearly all actives have a fitted effect of over 60% in size
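72 h, 37 °C compound treatment of KB-3-1 parental cells; CellTiter-Glo added, 10 min, luminescence read. Data corrected against DMSO-only plates and normalized before curve fitting.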
KB-V1 MDR tox: kills drug-selected multidrug resistant KB-V1 cells; KB-V1 MDR cells viability, CellTiter-Glo, 72 h; Potency, µM (top dose mostly 46.1 µM), actives largely listed as cytotoxic; hit rate 3.4% among 400,000; also: nearly all actives have a fitted effect of over 60% in size
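Drug-selected KB-V1 cells, grown in DMEM lacking phenol red with 10% FBS, receive compound titrations; after three days at 37 degrees C, surviving cell ATP is quantified by CellTiter-Glo luminescence and responses normalized and curve-fitted.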
HT1080 IDH1KD tx: kills HT-1080 cells with IDH1 knockdown | AID 686971 | hit rate 2% among 360,000 | Potency, µM (doses to about 46.1 µM), inactives show at the top dose activity, negative = toxicity, hits mostly cytotoxic | HT-1080 IDH1 knockdown viability, ATP luminescence, 48 h;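 also: 0% = DMSO wells and -100% = cell-free medium wells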
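After a 2 h attachment period, IDH1KD HT-1080 cells took pin-transferred compound for 48 h at 37 °C; ATP-based luminescence after 10 min room-temperature reagent incubation reported viability.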
TDP1 cell CPT: growth inhibition of DT40 Tdp1-/-;hTDP1 cells with camptothecin (screen for TDP1 inhibitors); chicken DT40 Tdp1-/-;hTDP1 cells + 20 nM CPT, ATP luminescence, 48 h; Potency, µM (titrated, usually from 46.2 µM), inactives show at the highest dose activity change, negative = growth inhibition, most hits filed as inhibitors; hit rate 12% among 420,000; AID 686979; also: nearly all actives have a fitted effect of over 55% in size
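Chicken DT40 Tdp1-/- cells complemented with human TDP1, 400 cells/well, exposed to compounds plus 20 nM camptothecin for at least 48 h at 37 C; viability read as ATP content by CellTiter-Glo luminescence.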
HT1080NT lethal: kills 2HG-producing HT-1080-NT fibrosarcoma cells; HT-1080-NT fibrosarcoma viability, CellTiter-Glo ATP luminescence, 48 h; Potency, µM (doses to about 46.1 µM), for inactives: at the highest dose activity, negative = less viability, usual class: cytotoxic; AID 686970; hit rate 1.6% among 360,000;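 also: NT is the 2HG producing partner of a matched IDH1 knockdown line; 0% = DMSO-treated cells and -100% = media-only wells without cells; nearly all actives have a fitted effect of over 55% in size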
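750 cells/well, RPMI + 5% FBS; 2 h settle, compound pin-transfer, 48 h at 37 degrees C. CellTiter-Glo 10 min RT, luminescence. Normalized to DMSO and media-only wells.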
* hit, by the source's call; i = inactive; ? = inconclusive; nt = no result shown; ! = a repeat was not active; [ ] = remark or other dose. Calls follow the shape of the dose curve; as a rule, active = well fitted curve in the direction sought with a large enough effect; inconclusive = small, poorly fitted or top-dose-only effect, or another doubt; inactive = no such curve, though single readings can be large; an effect the other way counts as inactive or inconclusive. Unless noted, % is scaled to controls: 0 for no effect and ±100 for the full control effect; potency is read from the fitted curve at half-maximal effect.

SMILES	TDP1 cell noCPT	KB-3-1 cytotox	KB-V1 MDR tox	HT1080 IDH1KD tx	TDP1 cell CPT	HT1080NT lethal
CN1CCN(c2nc3ccccc3nc2NS(=O)(=O)c2ccc(Br)cc2)CC1	-28.0%	i	i	-8.6%	-1.9%	-1.0%
O=C(Nc1ccccc1F)NC1CCN(Cc2nnnn2Cc2ccc(F)cc2)CC1	-7.4%	i	14.6µM*	4.0%	-2.1%	3.7%
COc1ccc(C)cc1N(CC(=O)NCCSCc1cccc(Cl)c1)S(C)(=O)=O	?	i	?	-23.4%	16.4µM*	-26.2%
COCCCNC(=O)C[C@H]1C[C@H](C(=O)N2CCOCC2)[C@@]2(CCC3CCCC3)c3[nH]c4cc(-c5ccco5)ccc4c3CCN2C1=O	?	i	i	-6.0%	?	-18.6%
O=C(O)c1cnn(-c2nc(-c3ccc(Br)cc3)cs2)c1C(F)(F)F	?	i	i	-8.5%	-6.5%	4.2%
COc1ccc(OC)c(CN2CCN(C(=O)c3cccc(S(=O)(=O)Nc4ccc(F)cc4)c3)CC2)c1	?	?	14.6µM*	-6.7%	?	0.9%
COc1cc2sc(-c3ccc(S(C)(=O)=O)cc3)c(C(=O)NCCCCO)c2cc1OC	-6.1%	i	i	12.7%	4.6%	12.5%
CCc1ccc(-c2cn3c(n2)sc2cc(C(=O)NCCCc4ccccc4)ccc23)cc1	-2.2%	nt	nt	nt	-22.3%	nt
Cc1ccc(N2CC(C(=O)Nc3ccccc3C(=O)NC3CCCCC3)CC2=O)cc1 (stereo unspecified)	-7.3%	i	3.66µM*	-0.4%	1.3%	5.7%
CCOc1ccc(/C=C/c2nc(C#N)c(N(C)C)o2)cc1	14.6µM*	nt	nt	nt	16.4µM*	nt
CC(=O)c1cccc(NC(=O)C2CCCN(c3nnc(-n4cccc4)s3)C2)c1 (stereo unspecified)	16.4µM*	i	i	nt	?	nt
Cn1ncc([N+](=O)[O-])c1C(=O)Nc1ccn(Cc2ccccc2F)n1	-1.5%	i	?	-3.1%	-4.5%	?
COc1ccc(C2C(C(=O)Nc3ccccc3)=C(C)Nc3nc(-c4ccccc4)nn32)c(OC)c1 (stereo unspecified)	?	i	i	nt	16.4µM*	nt
COc1ccccc1NC(=O)C(=O)NCC1COc2ccccc2O1 (stereo unspecified)	0.562µM*	i	?	-8.6%	-7.1%	6.1%
O=C1[C@H]2CCC=C[C@H]2[C@H](c2cccc(Br)c2)N1Cc1ccccc1	13µM*	i	i	-8.5%	?	-13.2%
CCN(CC)CCOC(=O)c1ccc(N)cc1Cl	-10.6%	nt	nt	nt	-3.1%	nt
COc1ccc(C2Nc3ccccc3C(=O)N2Cc2ccccc2)cc1COc1ccc([N+](=O)[O-])cc1 (stereo unspecified)	?	i	i	nt	?	nt
Cc1ccc(Nc2c([N+](=O)[O-])cc(C(=O)N3CC(=O)Nc4ccccc43)cc2[N+](=O)[O-])c(C)c1	?	?	i	-28.2%	14.6µM*	-18.0%
COc1cccc(C(c2sc3nc(-c4ccco4)nn3c2O)N2CCC(C)CC2)c1 (stereo unspecified)	-11.8%	i	i	nt	7.3%	nt
CC[C@]12c3[nH]c4ccc(OC)cc4c3CCN1C(=O)C(CC(=O)NCc1ccco1)C[C@@H]2C(=O)N1CCN(C(=O)c2ccco2)CC1 (stereo partly specified)	-0.6%	i	i	12.9%	6.5%	0.6%
O=C(c1cc(Cl)cc(Cl)c1)N1CCN(c2cc(C(F)(F)F)nc3ccccc23)CC1	11.6µM*	?	i	5.2%	20.6µM*	0.4%
NC(=O)C1CCN(CC(=O)Nc2cccc(C(=O)Nc3cccc(C(F)(F)F)c3)c2)CC1	?	i	i	-19.6%	?	-5.6%
O=C(Nc1cccc([N+](=O)[O-])c1)NN1CCCCCC1	18.4µM*	i	i	-11.5%	?	-15.3%
CCc1ccc(NC(=O)C2CCN(S(=O)(=O)c3ccc4c(c3)NC(=O)C(C)S4)CC2)cc1 (stereo unspecified)	?	i	?	-25.6%	18.4µM*	?
COc1cccc(NC(=O)N(Cc2c[nH]c3ccccc23)C2CCCCCC2)c1	9.2µM*	i	i	nt	11.6µM*	nt
SMILES	TDP1 cell noCPT	KB-3-1 cytotox	KB-V1 MDR tox	HT1080 IDH1KD tx	TDP1 cell CPT	HT1080NT lethal
CC(C)(C)[C@]1(O)CCN2C[C@H]3c4ccccc4CCc4cccc(c43)[C@@H]2C1	11.6µM*	i	i	-29.3%	8.2µM*!	?
CC(=O)N(CCC(c1ccccc1)c1ccco1)Cc1cccs1 (stereo unspecified)	?	?	20.6µM*	?	14.6µM*	-5.2%
CC(C)N1CCC(N2CCN(Cc3ccc(-c4ccc(Cl)cc4)o3)CC2CCO)CC1 (stereo unspecified)	18.4µM*	?	i	20.6µM*	?	16.4µM*
COCCCNC(=O)c1c(NC(=O)Cc2coc3c(C)c(C)ccc23)sc2c1CCCC2	16.4µM*	i	i	nt	16.4µM*	nt
Cc1ccc(NC(=S)NNC(=O)c2ccccc2O)c(C)c1	13µM*	?	i	-16.2%	23.1µM*	0.5%
COc1ccc(-c2cc(C(=O)N3CCN(c4ncccn4)CC3)c3ccccc3n2)c(OC)c1	23.1µM*	i	?	0.0%	?	-12.9%
COC(=O)c1c(NC(=O)Cc2coc3ccc(C)cc23)sc2c1CCC2	?	i	i	nt	?	nt
CCc1ccc(Nc2n[n+](-c3ccccc3)c(-c3ccc(C(=O)O)cc3)s2)cc1	-18.1%	i	i	?	-29.0%	-17.0%
CC(C)S(=O)(=O)c1csc(NC(=O)Nc2cccc([N+](=O)[O-])c2)c1Cl	14.6µM*	23.1µM*	?	16.4%	16.4µM*	-3.9%
CCOc1ccc(-n2c(SCC(=O)N3CCCCC3)nc3c([nH]c4ccccc43)c2=O)cc1	?	i	i	nt	-29.6%	nt
CCOc1ccc(C2N3CC4(C(C)C)CN2CC(C(C)C)(C3)C4=O)cc1OC (stereo unspecified)	?	i	i	nt	?	nt
COC(=O)c1c(SCc2ccc(C#N)cc2)nc(=O)[nH]c1C	-19.1%	i	i	-8.4%	-26.9%	0.7%
Cn1c2ccccc2c2cc(/C=N/NC(=O)c3ccc(N)cc3)ccc21	18.4µM*	?	i	?	?	?
COc1cc(OC)cc(C(=O)Oc2c(CN3CCOCC3)cc(Cl)c3cccnc23)c1	?	i	?	-26.5%	?	?
COC(=O)CSc1ncnc2c1sc1nc3c(cc12)COC(C)(C)C3	?	i	i	?	-18.2%	?
